The values below come from PubChem BioAssay (NCATS).

Results filed as inconclusive are left out. A call without a number means that no potency is given here. Calls of active or inactive are those of the source. The call rests on the fitted dose curve; in most records, active means well fitted inhibition curve with a large enough effect; inconclusive means small, poorly fitted or top-dose-only effect; inactive means flat fitted curve, though single readings scatter.
Potency means the concentration at half of the fitted maximal effect.

A short description of the assay: qHTS for Inhibitors of Plasmodium falciparum (DD2) proliferation (AID 504314). The conditions noted are these: P. falciparum Dd2 in erythrocytes, SYBR Green growth, 72 h; series mostly up to 1.12 µM. The source says:
Plasmodium falciparum is a virulent malarial parasite that kills 1-2 million people worldwide each year. Malaria not only inflicts tremendous suffering and morbidity on the human population, but has dramatically influenced the course of civilization with profound sociological and economic implications (Shah, S. 2010). Transmitted by mosquitoes, the sporozoite form of the parasite enters the blood stream to infect hepatocytes, where they become merozoites that infect red blood cells (erythrocytes). Within erythrocytes, merozoites begin a […] cycle of growth and division, after which the parasite is released to infect new red blood cells. Gametocytes, which form within erythrocytes as well, circulate in the bloodstream and are ingested by the mosquito, thereby completing the life cycle (see CDC website). To profile malarial lines for differential chemical responses and to identify inhibitors of malarial growth, an assay that measures P. falciparum growth and replication within erythrocytes was employed. This assay uses a DNA binding fluorescent dye (SYBR Green) to detect parasite DNA following cell lysis. Because mature erythrocytes lack DNA, only Plasmodium-derived DNA is detected. The P. falciparum line cp250, derived from a malarial isolate from Cambodia, (Mu, J., et al. 2010) was added to the panel of lines, Dd2, HB3, 7G8 and GB4 in this study.
Laboratory of Assay Development and Screening Technology [ADST] and NIH Chemical Genomics Center [NCGC]
Boston University, Chemistry Department, Center for Chemical Methodology and Library Development [CMLD-BU]
NIH National Institute of Allergy and Infectious Diseases [NIAID]
ADST Assay Protocol Summary:
The 1536-well SYBR Green viability assay was based on the method of Bennett et al (2004) and described previously in 1536-well format (Yuan J., et al. 2009). For screening 3 ul culture medium was dispensed into 1536 well black clear bottom plates (Aurora Biotechnologies) using a Multidrop Combi (Thermo Fisher Scientific Inc.), 23 nL compounds in DMSO were added by a pin transfer (Cleveland, P.H. and Koutz, P.J, 2005) using a pin tool-based delivery system (Kalypsys), and 5 ul of erythrocytes infected with P. falciparum one of five lines (cp250, Dd2, HB3, 7G8 or GB4, 0.3% parasitemia, 2.5% hematocrit final concentration) were added. The plates were incubated at 37C in a humidified incubator in 5% CO2 for 72 h, and 2 ul lysis buffer (20 mM Tris HCl, 10 mM EDTA, 0.16% saponin, 1.6% triton X, 10X SYBR Green I (supplied as 10,000X final concentration by Invitrogen) was added to each well. The plates were mixed for 25 sec with gentle shaking and incubated overnight at room temperature in the dark. The following morning, fluorescence intensity at 485(14) nm excitation and 535(25) nm emission wavelengths was measured on an EnVision (Perkin Elmer) plate reader. Plate reads were normalized relative to the control inhibitor (0.29 uM artemisinin) and vehicle (DMSO) wells present on each plate and then corrected by an algorithm using vehicle-only control plates at the beginning and end of the compound plate stack.
Shah, S. (2010). The Fever: how malaria has ruled humankind for 500,000 years. New York, Sarah Crichton Books.
CDC web site, http://www.cdc.gov/malaria/about/biology/index.html
Mu, J., Myers, R.A., Jiang, H., Liu, S., Ricklefs, S., Waisberg, M., Chotivanich, K., Wilairatana, P., Krudsood, S., White, N.J., et Plasmodium falciparum genome-wide scans for positive selection, recombination hot spots and resistance to antimalarial drugs Nature Genetics 2010, 42, pp 268-271
Bennett TN, Paguio, M., Gligorijevic, B., Seudieu, C., Kosar, A. D., Davidson, E., and Roepe, P. D. Novel, rapid, and inexpensive cell-based quantification of antimalarial drug efficacy Antimicrobial Agents Chemother. 2004, 48(5): pp 1807-10
Yuan J, Johnson RL, Huang RL, Wichterman J, Jiang HY, Hayton K, Fidock DA, Wellems TE, Inglese J, Austin CP, Su XZ. […]
Background: In qHTS, concentration-response curves come from the screen itself.
`C[C@H]1Cc2c(COc3ccccc3)nc3c(c2CO1)CN(C(=O)NCCc1c[nH]c2ccccc12)CC3`: the Potency entry is “inactive”.

As to `COC(=O)C1=C(C(=O)OC)[C@@H]2N(C)c3ccccc3[C@@]23C[C@@H](C(=O)OC)N(C(=O)COCc2ccccc2)C3=N1`, the Potency result is “inactive”.

As for `COC(=O)CCCC1=CC2=CC(=O)C(C)(OC(=O)c3cccs3)C(=O)C2=CN1c1ccccc1` (stereo not given), the Potency result is “inactive”.

For the compound `CCN1C(=O)N[C@@H](c2ccccc2)[C@H](C(C)=O)[C@H]1C`, the Potency entry is “inactive”.

Consider `COc1ccc(-c2nc3c(c4c2C[C@H](c2ccccc2)OC4)CN(C(=O)C2CCCCC2)CC3)c(C)c1`, for which the Potency result is “inactive”.

For `CCOC(=O)CN1C(=O)N[C@@H](c2cccs2)C(C(C)=O)=C1C`, the Potency entry was “inactive”.

With `CC1(OC(=O)C2CCCC2)C(=O)C=C2C=C(c3ccsc3)N(CCCCO)C=C2C1=O` (stereo not given), the Potency entry is “inactive”.

For `COCCN1C(=O)N[C@@H](c2cccc(C(F)(F)F)c2)[C@@H](C(=O)OC)[C@H]1C`, the Potency result is “inactive”.

As to `COC(=O)C1=C(C(=O)OC)[C@@H]2N(C)c3ccc(OC)cc3[C@@]23C[C@@H](C(=O)OC)N(C(=O)COCc2ccccc2)C3=N1`, the Potency entry was “inactive”.

Take `COc1cccc(CC(=O)N2CCc3nc(-c4ccccc4)c4c(c3C2)CO[C@@H](C)C4)c1`: the Potency entry was “inactive”.

Take `CCOC(=O)CN1C(=O)N[C@@H](c2cccs2)C(C(=O)OC)=C1C`: the Potency entry is “inactive”.

As to `COC(=O)N[C@H](C(C(=O)OC)=C(C)NCc1ccccc1)c1cccc(F)c1`, the Potency entry is “inactive”.

As for `COCCN1C=C2C(=O)C(C)(OC(=O)CCC(=O)OC)C(=O)C(Br)=C2C=C1c1ccc(OC)cc1` (stereo not given), the Potency result was “inactive”.

For `COC/C=C/C1=CC2=CC(=O)C(C)(OC(=O)c3cnc4ccccc4n3)C(=O)C2=CN1c1ccccc1` (stereo not given), the Potency entry is “inactive”.

On to `COC(=O)C1=C(C)N(CC2CC2)C(=O)N[C@H]1c1ccccc1`, for which the Potency result is “inactive”.

On to `CCOC(=O)NN=C1C[C@@H](O)[C@@H](O)[C@@H]2[C@H]3C(=O)N(C4CCCCC4)C(=O)[C@@H]3CC[C@@H]12`, for which the Potency result is “inactive”.

Take `COc1ccc(C2=CC3=C(Br)C(=O)C(C)(OC(=O)c4cnc5ccccc5n4)C(=O)C3=CO2)cc1` (stereo not given): the Potency entry was “inactive”.

Turning to `CC[C@@H](C)CN1C(=O)N[C@@H](c2ccccc2)C(C(=O)OC)=C1C`, the Potency result was “inactive”.

On to `Cc1ccccc1Nc1oc(-c2ccccc2)nc1-c1ccc(C(F)(F)F)cc1`, for which the Potency entry is “inactive”.

`C[C@H]1Cc2c(COc3ccccc3)nc3c(c2CO1)CN(C(=O)c1ccco1)CC3`: the Potency result is “inactive”.

Turning to `C=CCN1c2ccccc2[C@]23C[C@@H](C(=O)OC)N(C(=O)c4ccco4)C2=NC(C(=O)OC)=C(C(=O)OC)[C@H]13`, the Potency entry is “inactive”.

`C[C@@H]1CC[C@H]2C(=O)N(Cc3ccc(Cl)cc3)C[C@H](O)CN2[C@@H]1c1ccc(Br)cc1`: the Potency is 1.69 µM (active).

Consider `CCCCc1nc2c(c3c1C[C@H](C)OC3)CN(C(=O)N[C@@H](C)c1ccccc1)CC2`, for which the Potency entry was “inactive”.

As for `C=CC[C@]1(C(=O)OC)C=C[C@H](C)[C@@H](c2ccccc2)N1C(=O)C(F)(F)F`, the Potency result was “inactive”.

As for `CCC(=O)OC1(C)C(=O)C=C2C=C(CCCCNC(=O)OC(C)(C)C)OC=C2C1=O` (stereo not given), the Potency result is “inactive”.

As to `C=CCN1C=C2C(=O)C(C)(OC(=O)CCC(=O)OC)C(=O)C=C2C=C1C1CC1` (stereo not given), the Potency entry was “inactive”.

In the case of `CCCCC1=CC2=CC(=O)C(C)(OC(=O)CC)C(=O)C2=CN1C1CCCCC1` (stereo not given), the Potency entry was “inactive”.

With `COc1ccc(NC(=O)N2CCc3nc(COc4ccccc4)c4c(c3C2)CO[C@@H](C)C4)cc1`, the Potency result was “inactive”.

Take `COC(=O)C1=C(C(=O)OC)[C@@H]2N(C)c3ccccc3[C@@]23C[C@@H](C(=O)OC)N(C(C)=O)C3=N1`: the Potency entry is “inactive”.

`CC#CCN1c2ccccc2[C@]23C[C@@H](C(=O)OC)N(C(=O)COCc4ccccc4)C2=NC(C(=O)OC)=C(C(=O)OC)[C@H]13`: the Potency result was “inactive”.

Consider `COc1ccc(-c2nc3c(c4c2C[C@H](c2ccccc2)OC4)CN(S(=O)(=O)c2ccc4c(c2)OCCN4C)CC3)c(C)c1`, for which the Potency entry was “inactive”.

With `COC(=O)C1=C(C(=O)OC)[C@@H]2N(C)c3ccc(OC)cc3[C@@]23C[C@@H](C(=O)OC)N(C(=O)c2ccc(Br)cc2)C3=N1`, the Potency entry was “inactive”.

As to `CCCCC1=CC2=CC(=O)C(C)(OC(=O)CC)C(=O)C2=CN1Cc1ccco1` (stereo not given), the Potency result is “inactive”.

In the case of `COC(=O)CCCC1=CC2=CC(=O)C(C)(OC(=O)c3cccs3)C(=O)C2=CN1c1ccc(CO)cc1` (stereo not given), the Potency result is “inactive”.

Regarding `CC#CCN1c2ccccc2[C@]23C[C@@H](C(=O)OC)N(S(=O)(=O)c4ccc(C)cc4)C2=NC(C(=O)OC)=C(C(=O)OC)[C@H]13`, the Potency entry is “inactive”.

As to `CCOC(=O)CN1C(=O)N[C@@H](c2cccc(F)c2)C(C(C)=O)=C1C`, the Potency result was “inactive”.

Consider `COC(=O)CCC(=O)OC1(C)C(=O)C2=CN(CCc3ccccn3)C(c3ccc(OC)cc3)=CC2=C(Br)C1=O` (stereo not given), for which the Potency result is “inactive”.

Consider `C=CCN1C=C2C(=O)C(C)(OC(=O)C3CCCC3)C(=O)C(c3ccccc3)=C2C=C1CCCC(=O)OC` (stereo not given), for which the Potency entry is “inactive”.

With `COC(=O)C1=C(C(=O)OC)[C@@H]2N(C)c3ccc(OC)cc3[C@@]23C[C@@H](C(=O)OC)N=C3N1`, the Potency result was “inactive”.

For the compound `CCN1C(=O)N[C@@H](CCc2ccccc2)C(C(=O)OC)=C1C`, the Potency result was “inactive”.
